The values below come from PubChem BioAssay.

The assay can be described thus: JC-1 mitochondrial signal, unstimulated HepG2 cells – cell-based, JC-1 fluorescence, 24 h, 100 nL compound, profiling panel (AID 1167). Note: test concentration not given here. As to conditions: HepG2 mitochondrial potential, higher = more signal.
Turning to `COC(=O)c1c(CC[C@@H](CO)NC(=O)N2CCC[C@H]2Cn2cc(-c3ccccn3)nn2)oc(C(C)=O)c1C(=O)OC`, the z-score is -0.443.

In turn, `CCN(CC)c1ccc(N2CC=CC34O[C@@H]5/C=C\CCCOC(=O)C5[C@H]3C(=O)N(CCO)[C@@H]4C2=O)cc1` (stereo not given in full) gave a z-score of -0.451. As to `CCOC(=O)C1=CCC(c2ccccc2)N(S(=O)(=O)CC[Si](C)(C)C)C1` (stereo not given), the z-score turned out to be 4.48.

The compound `NCCCCCNC(=O)[C@@H]1C[C@@H]2C(=O)NCC(=O)N2[C@@H]1c1ccc(O)cc1` came in with a z-score of 1.32. With `CC(C)(C)OC(=O)CC[C@]1(C(=O)O)N=C(c2ccc(OCCCO)cc2)O[C@H]1c1ccccc1N=[N+]=[N-]` the figure was -2.45. The result for `O=C1C2C=CC(C(O)C(c3ccccc3)c3ccccc3)N(n3cnnc3)C2C(=O)N1Cc1ccccc1` (stereo not given) reads -1.26. The result for `COc1ccc([Si](C)(C)[C@H]2[C@H](CCn3cc([C@H](O)c4ccccc4)nn3)O[C@@]3(C(=O)N(Cc4cccc(N5CCOC5=O)c4)c4ccccc43)[C@@H]2C)cc1` reads -0.242; that for `COCCOC(=O)N1C(=O)[C@@]2(c3cc(C#Cc4ccc(OC)cc4)ccc31)[C@H](C(N)=O)[C@H]1C(=O)O[C@H](c3ccccc3)[C@H](c3ccccc3)N1[C@@H]2c1ccccc1OCCO`, -1.79. Compound `CC(CO)N1C(=O)[C@@H]2C3C(=O)OCCC/C=C\[C@H]3OC23C=CCN(c2ccc4ccccc4c2)C(=O)[C@@H]13` (stereo not given in full) gave a z-score of 0.811. The result for `O=C1NC(=O)C2C1C=CC(C(O)C(c1ccccc1)c1ccccc1)N2Nc1ccc(Cl)cc1Cl` (stereo not given) reads -3.99. With `CC(=O)n1cc(C(O)C2C=CC3C(=O)N(C)C(=O)C3N2Nc2ccccc2)c2ccccc21` (stereo not given) the figure was -1.58. Compound `CC(C)C[C@@H]1NC(=O)[C@H]2C[C@@H](C(=O)NCCCCCCN(C)C)[C@@H](c3ccc(O)cc3)N2C1=O` showed a z-score of -0.438. The compound `CCN(CC)c1ccc(N2CC=CC34O[C@@H]5/C=C\CCC(C)OC(=O)C5[C@H]3C(=O)N(C(CO)C(C)C)[C@@H]4C2=O)cc1` (stereo not given in full) registered a z-score of 0.96. The result for `C=CCNC(=O)[C@H]1[C@@H]2C(=O)O[C@@H](c3ccccc3)[C@@H](c3ccccc3)N2[C@@H](c2ccccc2OCCO)[C@]12C(=O)Nc1ccc(C#CC3=CCCCC3)cc12` reads -1.84.

In turn, `CCOC(=O)[C@H]1C/C=C/C[C@H](C(=O)OCC)C(=O)O[C@H]2[C@@H](OC)O[C@H](CO)[C@@H](OC(=O)Nc3cccc(F)c3)[C@@H]2OC1=O` yielded a z-score of -3.56.

Turning to `CCCC[C@H]1OB(O)C[C@H]2C1=C(COc1ccccc1)C[C@H]1C(=O)N(C)C(=O)[C@H]12`, the z-score was -1.29. The result for `OC([C@@H]1CC(c2ccccc2)=NO1)[C@H]1CC(c2ccccc2)=NO1` (stereo not given in full) reads 1.05. Regarding `CN(C)C(=O)[C@]1(Cc2ccccc2N=[N+]=[N-])N=C(c2ccc(OCCCO)cc2)O[C@@H]1c1ccccc1`, the z-score came to 0.397.

In turn, `CCCCCN1CC=CC23O[C@@H]4/C=C\CCCOC(=O)C4[C@H]2C(=O)N(CCCO)[C@@H]3C1=O` (stereo not given in full) registered a z-score of -0.472.

For the compound `CC(C)[C@@H](CO)NC(=O)[C@H]1[C@@H](c2ccccc2)N(c2ccccc2)O[C@@H]1C`, the z-score was found to be 0.324. Turning to `C=CC[C@@]1(C(=O)N(C)C)N=C(c2ccc(OCCCO)cc2)O[C@@H]1c1ccccc1N=[N+]=[N-]`, the z-score was -0.328.

In turn, `C=C(C)C1C(=C)CN([C@H](CO)c2ccccc2)C1=O` (stereo not given in full) came in with a z-score of -0.113. Regarding `O=C(O)[C@@]1(CCS(=O)(=O)c2ccccc2)COC(c2ccc(OCCCO)cc2)=N1`, the z-score was -1.13.

`COC(=O)[C@@]1(Cc2ccc(OC)cc2)[C@H]2c3cc(C(=O)N(C)C)n(CCN4CNCC4=O)c3C[C@H]2CN1C(=O)c1ccccc1` showed a z-score of -0.812. Consider `[N-]=[N+]=NCc1ccccc1[C@@H]1OC(c2ccc(OCCCO)cc2)=N[C@]1(Cc1ccccc1N=[N+]=[N-])C(=O)N1CCOCC1`, for which the z-score was -0.516. In the case of `CN(C)CCCCCCNC(=O)[C@@H]1C[C@@H]2C(=O)N[C@@H](CCCCN)C(=O)N2[C@@H]1c1cccc(OCCO)c1`, the z-score was determined as 1.87. With `CN1C(=O)C2C=CC(C(O)C3=C[C@H]4C[C@@H](C3)C4(C)C)N(Nc3ccccc3)C2C1=O` (stereo not given in full) the figure was -1.75. The compound `COC(=O)c1c(CC[C@@H](CO)NC(=O)N[C@H](Cn2cc(Cc3ccccc3)nn2)C(C)C)oc(C(C)=O)c1C(=O)OC` returned a z-score of -0.0757. The result for `CN(C)CCCNC(=O)[C@@]1(c2ccc([N+](=O)[O-])cc2)CC(=O)N(C2CCCCC2)[C@@H]1c1ccc(CO)cc1` reads 0.259.

`C=CCN1C(=O)[C@@]2(O[C@@H](CCO)[C@H]([Si](C)(C)c3ccc(OC)cc3)[C@H]2C)c2cc(NC(=O)c3ccc(OC)cc3)ccc21` gave a z-score of -1.69.
